From PubChem BioAssay (Tox21)
Records with an inconclusive call do not appear. Activity calls are given as the source filed them. Unless noted, the call rests on the fitted dose curve; in most records, active means well fitted curve in the direction sought with a large enough effect in the repeat runs; inconclusive means weak or mixed curves; inactive means no such curve, though single readings can be large; an effect the other way counts as inactive or inconclusive.

Columns and labels:
[1] = molecular target: Thyrotropin receptor (Homo sapiens) (UniProt P16473); assay: qHTS assay to identify small molecule agonists of the thyroid stimulating hormone receptor (TSHR) signaling pathway (AID 1224843; calls by dose curve; further: nearly all actives have a fitted effect of over 45% in size)
Thyrotropin receptor (Homo sapiens), sequence (P16473 whole entry, looked up): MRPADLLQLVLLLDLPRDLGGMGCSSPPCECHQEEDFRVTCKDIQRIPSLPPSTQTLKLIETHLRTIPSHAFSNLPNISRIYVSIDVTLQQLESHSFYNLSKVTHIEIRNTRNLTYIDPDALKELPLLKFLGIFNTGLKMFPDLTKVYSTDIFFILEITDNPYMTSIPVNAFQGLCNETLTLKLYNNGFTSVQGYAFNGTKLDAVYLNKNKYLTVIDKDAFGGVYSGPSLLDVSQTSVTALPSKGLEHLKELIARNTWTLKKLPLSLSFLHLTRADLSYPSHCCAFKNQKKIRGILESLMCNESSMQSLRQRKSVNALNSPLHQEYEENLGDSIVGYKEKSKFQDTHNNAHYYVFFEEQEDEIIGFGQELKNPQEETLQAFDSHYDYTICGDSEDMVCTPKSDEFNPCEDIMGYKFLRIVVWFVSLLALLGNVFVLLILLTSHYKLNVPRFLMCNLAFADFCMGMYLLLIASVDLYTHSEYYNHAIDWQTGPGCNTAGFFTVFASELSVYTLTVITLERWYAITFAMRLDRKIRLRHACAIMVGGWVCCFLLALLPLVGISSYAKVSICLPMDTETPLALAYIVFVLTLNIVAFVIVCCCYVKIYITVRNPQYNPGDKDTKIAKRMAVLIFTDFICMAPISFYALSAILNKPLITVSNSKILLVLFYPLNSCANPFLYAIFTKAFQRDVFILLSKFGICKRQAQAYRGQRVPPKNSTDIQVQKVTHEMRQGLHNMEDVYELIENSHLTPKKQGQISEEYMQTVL
Procedure, shortened: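 Cell line HEK293 with TSHR; density 800/well. Exposure 30 min RT. Readout HTRF cAMP (cAMP-d2/anti-cAMP-cryptate), 1 h RT before reading.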

[2] = qHTS assay to identify small molecule agonists of the hypoxia (HIF-1) signaling pathway - cell viability counter screen (AID 1224844; calls by dose curve; further: nearly all actives have a fitted effect of over 50% in size; further: potency means the concentration at half of the fitted maximal effect)
Procedure, shortened: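 ME-180 HRE-bla cells, 2,000/well, 0.5% dialyzed FBS; 5 hr settle, 17 hr compound at 37C/5% CO2; CCF4-AM reporter read first, then CellTiter-Glo luminescence after 30 min RT.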

[3] = qHTS assay to identify small molecule agonists of H2AX (AID 1224845; active means well fitted activation curve with a large enough effect in the signal ratio in the repeat runs, not every such curve was filed as active; the % refers to the signal ratio)
Procedure, shortened: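 Wild-type CHO-K1 cells plated overnight, then exposed 3 hr at 37C to compounds at 15 concentrations (0.76% DMSO). Lysed, then HTRF anti-pH2AX(S139)-cryptate/anti-H2AX-d2 detection after 24 hr at room temperature; emissions 665 and 620 nm.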

[4] = qHTS assay to identify small molecule agonists of the hypoxia (HIF-1) signaling pathway (AID 1224846; active means well fitted activation curve with a large enough effect in the signal ratio in the repeat runs, not every such curve was filed as active; the % refers to the signal ratio)
Procedure, shortened: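 Cell line: CellSensor HRE-bla ME-180; 2,000 cells/well; 0.5% dialyzed FBS; 5 h preincubation; DMSO compound pin transfer; 17 h, 37C, 5% CO2; CCF4-AM added; bla FRET signal scored for activation.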

[5] = qHTS assay to identify small molecule agonists of H2AX - cell viability counter screen (AID 1224847; calls by dose curve; further: top concentration of the series differs between compounds; nearly all actives have a fitted effect of over 30% in size)
Procedure, shortened: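 Read-out: CellTiter-Glo luminescence, 30 min RT. Cells: wild-type CHO-K1, 1000/well, 10% FBS, plated overnight at 37C. Treatment: 15 concentrations, 3 hr, 37C, 0.76% DMSO.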

[6] = qHTS assay to identify small molecule antagonists of the estrogen related receptor (ERR) signaling pathway from Tox21 library (AID 1224848); further: nearly all actives have a fitted effect of over 50% in size
Procedure, shortened: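 Screening used an ERR reporter line supplied by NTP, exposed for 18 h at 37 C to library compounds delivered in DMSO. Signal was luciferase luminescence developed with ONE-Glo at room temperature for 30 min.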

[7] = qHTS assay to identify small molecule agonists of the estrogen related receptor (ERR) signaling pathway from Tox21 library (AID 1224849; calls by dose curve; further: nearly all actives have a fitted effect of over 15% in size); conditions: ERR reporter cell line, ONE-Glo luciferase, 18 h; at 92.4 µM (top of the series) unless noted
Procedure, shortened: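 ERR cells, 6 h pre-incubation 37 C/5% CO2; cpd in DMSO pinned; 18 h 37 C; ONE-Glo added, 30 min RT; luminescence read. Agonist mode, qHTS.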

[8] = qHTS RealTime-Glo MT Cell Viability Assay in HepG2 cells - 24 hour (AID 1224867); further: nearly all actives have a fitted effect of over 50% in size
Procedure, shortened: (§1)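 Cell number in HepG2 cultures estimated from NanoLuc luminescence generated by metabolic reduction of a prosubstrate by living cells. The homogeneous, nonlytic format allowed repeated reads at 0, 8, 16, 24, 32 and 40 h of compound exposure.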

[9] = qHTS RealTime-Glo MT Cell Viability Assay in HEK293 cells - 32 hour (AID 1224868); further: nearly all actives have a fitted effect of over 50% in size; further: potency means the concentration at half of the fitted maximal effect
Procedure, shortened: (§2)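 Homogeneous bioluminescent viability format in HEK293 cells (600 cells/well). Following 5 h at 37 C/5% CO2, 23 nL compound was pintooled; the signal was measured repeatedly during 40 h incubation.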

[10] = A CellTox Green Cytotoxicity Assay to monitor cytotoxicity in HEK293 cells - 0 hour (AID 1224869); further: nearly all actives have a fitted effect of over 50% in size
Procedure, shortened: (§3)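 Nonlytic real-time cytotoxicity: HEK293 + CellTox Green reagent plated, 5 h preincubation, pintool compound addition (23 nL in DMSO), 37 C for 40 h, fluorescence measured at successive time points.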

[11] = qHTS RealTime-Glo MT Cell Viability Assay in HepG2 cells - 40 hour (AID 1224870); further: nearly all actives have a fitted effect of over 50% in size
Procedure, shortened: (§4)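 HepG2 cells mixed with RealTime-Glo MT reagents (NanoLuc plus cell-permeant prosubstrate) were seeded at 600 cells/well, incubated 5 h at 37 C/5% CO2, then pinned with compounds in DMSO; nonlytic luminescence tracked viability during 40 h treatment.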

[12] = A CellTox Green Cytotoxicity Assay to monitor cytotoxicity in HEK293 cells - 40 hour (AID 1224871); further: nearly all actives have a fitted effect of over 45% in size
Procedure, shortened: as §3

[13] = qHTS RealTime-Glo MT Cell Viability Assay in HEK293 cells - 16 hour (AID 1224872); further: nearly all actives have a fitted effect of over 50% in size; further: potency means the concentration at half of the fitted maximal effect
Procedure, shortened: as §2

[14] = qHTS RealTime-Glo MT Cell Viability Assay in HepG2 cells - 8 hour (AID 1224873); further: nearly all actives have a fitted effect of over 55% in size
Procedure, shortened: as §4

[15] = qHTS RealTime-Glo MT Cell Viability Assay in HEK293 cells - 40 hour (AID 1224874); conditions: RealTime-Glo luminescence; max response: stronger effect = lower value; further: nearly all actives have a fitted effect of over 50% in size; further: potency means the concentration at half of the fitted maximal effect
Procedure, shortened: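 Cells were seeded together with NanoLuc luciferase and a prosubstrate that viable cells reduce to a luciferase substrate. After a 5 h incubation at 37 C/5% CO2, compounds were added and luminescence was measured repeatedly during 40 h of treatment.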

[16] = A CellTox Green Cytotoxicity Assay to monitor cytotoxicity in HEK293 cells - 24 hour (AID 1224875); further: nearly all actives have a fitted effect of over 45% in size
Procedure, shortened: as §3

[17] = A CellTox Green Cytotoxicity Assay to monitor cytotoxicity in HepG2 cells - 24 hour (AID 1224878); further: nearly all actives have a fitted effect of over 45% in size
Procedure, shortened: (§5)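 Read-out is fluorescence of a cyanine dye excluded from live cells that stains DNA of dead HepG2 cells, with signal proportional to cytotoxicity. Plates were read at 0, 8, 16, 24, 32 and 40 h after compound addition.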

[18] = A CellTox Green Cytotoxicity Assay to monitor cytotoxicity in HepG2 cells - 40 hour (AID 1224879); further: nearly all actives have a fitted effect of over 40% in size
Procedure, shortened: as §5

[19] = A CellTox Green Cytotoxicity Assay to monitor cytotoxicity in HepG2 cells - 16 hour (AID 1224876); further: nearly all actives have a fitted effect of over 45% in size
Procedure, shortened: as §5

[20] = qHTS RealTime-Glo MT Cell Viability Assay in HepG2 cells - 32 hour (AID 1224877); further: nearly all actives have a fitted effect of over 55% in size
Procedure, shortened: as §1
On the % scale 0 is the no-effect control and ±100 the full control effect.

CC(=O)Oc1ccc([N+](=O)[O-])cc1CCl
inactive: Potency [1] | Potency [3] | outcome [4] | Potency [5] | Potency [6] | activity change, positive = activation [7] -12.3% | Potency [8] | Potency [10] | Potency [11] | Potency [12] | Potency [14] | Potency [16] | Potency [17] | Potency [18]
active: Potency [2] 49 µM | Potency [9] 3.89 µM | Potency [13] 6.16 µM | Potency [15] 3.47 µM

O=c1[nH]c2ccc(Cl)cc2o1
inactive: Potency [1] | Potency [2] | Potency [3] | outcome [4] | Potency [5] | Potency [6] | activity change, positive = activation [7] 4.04% | Potency [8] | Potency [9] | Potency [10] | Potency [11] | Potency [12] | Potency [13] | Potency [14] | max response [15] -0.887% | Potency [16] | Potency [19] | Potency [20] | Potency [17] | Potency [18]

CCCCCCCCCCC(=O)O
inactive: Potency [1] | Potency [2] | Potency [3] | outcome [4] | Potency [5] | Potency [8] | Potency [9] | Potency [10] | Potency [11] | Potency [12] | Potency [13] | Potency [14] | max response [15] 3.53% | Potency [16] | Potency [19] | Potency [17] | Potency [18]

Cc1ccc(C(C)(C)O)cc1
inactive: Potency [1] | Potency [2] | Potency [3] | outcome [4] | Potency [5] | Potency [8] | Potency [9] | Potency [10] | Potency [11] | Potency [12] | Potency [13] | Potency [14] | max response [15] -0.324% | Potency [16] | Potency [19] | Potency [20] | Potency [17] | Potency [18]

N#CCc1ccc(Cl)cc1Cl
inactive: Potency [1] | Potency [2] | Potency [3] | outcome [4] | Potency [5] | Potency [6] | activity change, positive = activation [7] 0.109% | Potency [8] | Potency [9] | Potency [10] | Potency [11] | Potency [12] | Potency [13] | Potency [14] | max response [15] -14.5% | Potency [16] | Potency [19] | Potency [20] | Potency [17] | Potency [18]

Cc1c(C)c2c(c(C)c1OC(=O)CCC(=O)OCCO)CC[C@@](C)(CCC[C@H](C)CCC[C@H](C)CCCC(C)C)O2
inactive: Potency [1] | Potency [2] | Potency [3] | outcome [4] | Potency [5] | activity change, positive = activation [7] -48.8% [at 42.5 µM] | Potency [8] | Potency [9] | Potency [10] | Potency [11] | Potency [12] | Potency [13] | Potency [14] | max response [15] -18.9% | Potency [16] | Potency [19] | Potency [20] | Potency [17] | Potency [18]

Cc1ccccc1S
inactive: Potency [1] | Potency [2] | Potency [3] | outcome [4] | Potency [5] | Potency [8] | Potency [9] | Potency [10] | Potency [11] | Potency [12] | Potency [13] | Potency [14] | max response [15] -6.46% | Potency [16] | Potency [19] | Potency [20] | Potency [17] | Potency [18]
